# Results taken from PubChem BioAssay (NCATS).
# Results filed as inconclusive are left out. Where a call stands in place of a potency, no number is given. Values without a mark were called inactive. The source made the active and inactive calls. Calls come from the whole dose curve; as a rule, active = well fitted cell-killing curve with a large enough effect; inconclusive = small, poorly fitted or top-dose-only effect, or effect the other way; inactive = flat fitted curve, though single readings scatter.
# Tests used:
# Test in all cases: Primary qHTS to identify gynecologic anti-cancer compounds using libraries of approved drugs and bioactive compounds (AID 1345084); note: nearly all actives have a fitted effect of over 55% in size
# [1] = tested on: C33A; settings: Gynecologic cancer cell panel viability, ATPlite luminescence, 48 h; series mostly up to 57.5 µM
# Procedure, shortened: (§1)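 Cells, 1,000 per well, were allowed to settle for 16 h at 37 C before compound addition. Five concentrations were tested for 48 h, and viability was read by ATPlite luminescence after 15 min at room temperature.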
# [2] = tested on: CAOV3; settings: Gynecologic cancer cell panel viability, ATPlite luminescence, 48 h; series mostly up to 57.5 µM
# Procedure, shortened: as §1
# [3] = tested on: CASKI; settings: Gynecologic cancer cell panel viability, ATPlite luminescence, 48 h; series mostly up to 57.5 µM
# Procedure, shortened: as §1
# [4] = tested on: Es-2; settings: Gynecologic cancer cell panel viability, ATPlite luminescence, 48 h; series mostly up to 57.5 µM
# Procedure, shortened: as §1
# [5] = tested on: HeLa; settings: Gynecologic cancer cell panel viability, ATPlite luminescence, 48 h; series mostly up to 57.5 µM
# Procedure, shortened: as §1
# [6] = tested on: Hek293T; settings: Gynecologic cancer cell panel viability, ATPlite luminescence, 48 h, control line for the selectivity index; series mostly up to 57.5 µM
# Procedure, shortened: as §1
# [7] = tested on: JEG-3; settings: Gynecologic cancer cell panel viability, ATPlite luminescence, 48 h; series mostly up to 57.5 µM
# Procedure, shortened: as §1
# [8] = tested on: OV90; settings: Gynecologic cancer cell panel viability, ATPlite luminescence, 48 h; series mostly up to 57.5 µM
# Procedure, shortened: as §1
# [9] = tested on: PA-1; settings: Gynecologic cancer cell panel viability, ATPlite luminescence, 48 h; series mostly up to 57.5 µM
# Procedure, shortened: as §1
# [10] = tested on: SKOV3; settings: Gynecologic cancer cell panel viability, ATPlite luminescence, 48 h; series mostly up to 57.5 µM
# Procedure, shortened: as §1
# [11] = tested on: Tov-21-G; settings: Gynecologic cancer cell panel viability, ATPlite luminescence, 48 h; series mostly up to 57.5 µM
# Procedure, shortened: as §1
# [12] = tested on: Tov112D; settings: Gynecologic cancer cell panel viability, ATPlite luminescence, 48 h; series mostly up to 57.5 µM
# Procedure, shortened: as §1
# Potency is the fitted concentration of half-maximal effect.
SMILES,Potency [1],Potency [2],Potency [3],Potency [4],Potency [5],Potency [6],Potency [7],Potency [8],Potency [9],Potency [10],Potency [11],Potency [12]
C[C@H](NC(=O)CCc1nc2ccccc2c(=O)[nH]1)c1ccccc1,inactive,inactive,inactive,inactive,inactive,inactive,inactive,inactive,inactive,inactive,inactive,inactive
COc1ccccc1Oc1ccc(N(Cc2cccnc2)S(=O)(=O)CC(F)(F)F)cc1,inactive,inactive,inactive,inactive,inactive,inactive,inactive,inactive,inactive,inactive,inactive,inactive
CC1=C2C3OC(=O)C(C)C3(O)CCC2(C)CCC1O (configuration not stated),inactive,inactive,inactive,inactive,inactive,inactive,inactive,inactive,inactive,inactive,inactive,inactive
CC(C)CC1NC(=O)C(C)NC(=O)C(CC(C)C)OC(=O)CCCNC1=O (configuration not stated),inactive,inactive,inactive,inactive,inactive,inactive,inactive,inactive,inactive,inactive,inactive,inactive
CC12CCC(OC3OC(CO)C(O)C(OC4OC(CO)C(O)C(O)C4O)C3O)CC1=CCC1C2CCC2(C)/C(=C3/COC(=O)C3)CCC12O (configuration not stated),inactive,inactive,inactive,inactive,inactive,inactive,inactive,inactive,inactive,inactive,inactive,
CC1C(OC(=O)c2ccccc2)C(O)C2C(C(=O)O)=COC(OC3OC(CO)C(O)C(O)C3O)C12 (configuration not stated),inactive,inactive,inactive,inactive,inactive,inactive,inactive,inactive,inactive,inactive,inactive,inactive
O=C(CCc1ccccc1)N1CCC(O)(Cn2cnc3cc(Cl)ccc3c2=O)CC1,inactive,inactive,inactive,inactive,inactive,inactive,inactive,inactive,inactive,inactive,inactive,inactive
COc1c2c(c(C)c3c1C(=O)OC3)O[C@@]1(C)CC(O)C(C(C)(C)O)[C@](C)(CCC(=O)O)[C@H]1C2 (some centres not stated),inactive,inactive,inactive,inactive,inactive,inactive,inactive,inactive,inactive,inactive,6.31 µM (active),inactive
C=C(C(=O)OC)C1C(O)CC2(C)C(=O)CCC(O)(CO)C2C1O (configuration not stated),inactive,inactive,inactive,inactive,inactive,inactive,inactive,inactive,inactive,inactive,inactive,inactive
CC1(C)CCCC2(C)C(CO)C(CO)=CCC12 (configuration not stated),inactive,inactive,inactive,inactive,inactive,inactive,inactive,inactive,inactive,inactive,inactive,inactive
COC(=O)[C@H](O)[C@H]1C(C)(C)[C@H](OC(=O)C(C)C)[C@@]2(O)C(=O)[C@]1(C)C1CC[C@]3(C)C(CC(=O)O[C@H]3c3ccoc3)[C@]13O[C@@H]32 (some centres not stated),inactive,inactive,inactive,inactive,inactive,inactive,inactive,inactive,inactive,inactive,inactive,inactive
CC1(C)CCCC2(C)C1CC=C1C(=O)OC(O)C12O (configuration not stated),inactive,inactive,inactive,inactive,inactive,inactive,inactive,inactive,inactive,inactive,inactive,inactive
O=C(OCC1=CC(O)C2C=CO[C@@H](O[C@@H]3O[C@H](CO)[C@@H](O)[C@H](O)[C@H]3O)C12)c1ccccc1 (some centres not stated),inactive,inactive,inactive,inactive,inactive,inactive,inactive,inactive,inactive,inactive,inactive,inactive
CC(=O)OC1CC2(C)C3=CCC4(C)C5C(O)C(O)C(C(C)C)C5(C)CCC4(C)C3CCC2C(C)(C)C1OC1OC(CO)C(O)C(O)C1O (configuration not stated),inactive,inactive,inactive,inactive,inactive,inactive,inactive,inactive,inactive,inactive,inactive,inactive
